# From PubChem BioAssay
# Test: sensitizers of A549 cells to miR-34 induction, primary screen, imaging, A549 dox-inducible miR-34, nuclei and caspase counts (AID 1347080); note: test concentration not given here
# Conditions: A549 miR-34 inducible, Hoechst nuclei count, 48 h; measured here: total cells without miR-34 induction
row,SMILES,cell count
1,CCCCCCCCCCCCCCCCOC[C@H](COP(=O)([O-])OCC[N+](C)(C)C)SC(=O)CCCCCC,5950
2,CCCCCCCCCCCC(=O)c1nc2ncccc2o1,5460
3,CC(C(=O)Nc1cccc(N=Cc2c(O)ccc3ccccc23)c1)c1ccccc1 (configuration not stated),6150
4,CCCC[C@H](CCC(=O)O)NC(=O)CCCCCCc1ccccc1,6570
5,CCOC(=O)c1ccc(N=Nc2ccc(O)c(CC(=O)O)c2)cc1,6490
6,CCCCCCCCCCCCCCCC(=O)OCC,5950
7,Clc1ccc(/C=C/c2cc(Cl)cc(Cl)c2)cc1,5270
